Results as given in PubChem BioAssay (Tox21).
Results filed as inconclusive are left out. Entries that show only a call come without a potency. Where a structure was tested more than once in an assay, its records may differ in their call. Calls of active or inactive are those of the source. Calls come from the whole dose curve; as a rule, active = well fitted curve in the direction sought with a large enough effect in the repeat runs; inconclusive = weak or mixed curves; inactive = no such curve, though single readings can be large; an effect the other way counts as inactive or inconclusive.

Experiment: Human pregnane X receptor (PXR) small molecule agonists, qHTS cell viability counter screen (AID 1346977); note: nearly all actives have a fitted effect of over 50% in size; note: potency is the fitted concentration of half-maximal effect
Settings: PXR-Luc HepG2 viability, CellTiter-Fluor, 24 h; series mostly up to 92.4 µM
Outline: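 Fluorescence read-out (CellTiter-Fluor) of viability in PXR-Luc HepG2 cells, multiplexed with the luciferase agonist read. Compounds in DMSO added after 5hr plating; 24hr total exposure at 37C, 5% CO2.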

| SMILES | Potency |
| --- | --- |
| CN(C)c1cccc(O)c1 | inactive |
| OC1CCCC1 | inactive |
| NS(=O)(=O)c1cc2c(cc1Cl)NC=NS2(=O)=O | inactive |
| OCCOCCOCCOCCO | inactive |
| CCC(C)C=O (stereo not drawn) | inactive |
| C=C(C)C(=O)OCCC[Si](OC)(OC)OC | inactive |
| CC(C)(C)C1CCC(O)CC1 (stereo not drawn) | inactive |
| ClC1=C(Cl)C(Cl)(Cl)C(Cl)=C1Cl | inactive |
| Cc1cc(=O)[nH]c(C(C)C)n1 | inactive |
| CCCCCC/C=C/CCCCCCCC(=O)O | inactive |
| CC1Cc2ccccc2N1NC(=O)c1ccc(Cl)c(S(N)(=O)=O)c1 (stereo not drawn) | inactive |
| CC1(C)CC(N=C=O)CC(C)(CN=C=O)C1 (stereo not drawn) | inactive |
| Cc1ccc(C)c(C)c1 | inactive |
| Oc1ccc(OCc2ccccc2)cc1 | inactive |
| O=C1O[C@H](CO)[C@@H](O)[C@H](O)[C@H]1O | inactive |
| C[C@@H]1O[C@@H](OC[C@H]2O[C@@H](Oc3c(-c4ccc(O)c(O)c4)oc4cc(O)cc(O)c4c3=O)[C@H](O)[C@@H](O)[C@@H]2O)[C@H](O)[C@H](O)[C@H]1O | inactive |
| O=S(=O)(O)CCS | inactive |
| O=C(Oc1ccccc1)c1ccc(O)cc1 | inactive |
| CC1=CC[C@H]2C[C@@H]1C2(C)C | inactive |
| O=[N+]([O-])c1cccc(Cl)c1 | inactive |
| O=C(O)c1cc(-c2ccccc2)nc2ccccc12 | inactive |
| CCCCC(CC)COC(C)=O (stereo not drawn) | inactive |
| O=[N+]([O-])C(CO)(CO)CO | 758 nM (active) and inactive |
| C=C(C#N)C(=O)OCC | inactive |
| CC(C)(CO)COC(=O)C(C)(C)CO | inactive |

Experiment: Caspase-3/7 induction in HepG2 cells by small molecules, qHTS assay (AID 1346978); note: nearly all actives have a fitted effect of over 15% in size
Settings: HepG2 caspase-3/7 activation, Caspase-Glo luminescence, 17 h; series mostly up to 92.4 µM
Outline: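 Wild-type HepG2 cells, 2,000/well, settled 5 hr at 37 C and 5% CO2, then compound-treated for 17 hr; caspase-3/7 activity read by luminescent Caspase-Glo 3/7 after 30 min at room temperature.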

| SMILES | Potency |
| --- | --- |
| CN(C)c1cccc(O)c1 | inactive |
| CS(=O)(=O)Nc1ccc([N+](=O)[O-])cc1Oc1ccccc1 | inactive |
| CCCCCCCCC | inactive |
| OC1CCCC1 | inactive |
| NS(=O)(=O)c1cc2c(cc1Cl)NC=NS2(=O)=O | inactive |
| Nc1c(S(=O)(=O)O)cc(Br)c2c1C(=O)c1ccccc1C2=O | inactive |
| OCCOCCOCCOCCO | inactive |
| CC(C)(N=C=O)c1cccc(C(C)(C)N=C=O)c1 | inactive |
| CCC(C)C=O (stereo not drawn) | inactive |
| CCOC(=O)/C=C\C(=O)OCC | inactive |
| C=C(C)C(=O)OCCC[Si](OC)(OC)OC | inactive |
| CC(C)(C)C1CCC(O)CC1 (stereo not drawn) | inactive |
| ClC1=C(Cl)C(Cl)(Cl)C(Cl)=C1Cl | inactive |
| Cc1cc(=O)[nH]c(C(C)C)n1 | inactive |
| CCCCCC/C=C/CCCCCCCC(=O)O | inactive |
| Cc1ccc(N)c(S(=O)(=O)O)c1 | inactive |
| CC1Cc2ccccc2N1NC(=O)c1ccc(Cl)c(S(N)(=O)=O)c1 (stereo not drawn) | inactive |
| CC1(C)CC(N=C=O)CC(C)(CN=C=O)C1 (stereo not drawn) | inactive |
| CC(C)Cc1ccccc1 | inactive |

| SMILES | Potency |
| --- | --- |
| Cc1ccc(C)c(C)c1 | inactive |
| CCCCCCC(C)(C)S | inactive |
| Oc1ccc(OCc2ccccc2)cc1 | inactive |
| O=S(=O)(O)c1cc(S(=O)(=O)O)c2c(N=Nc3ccccc3)c(O)ccc2c1 | inactive |
| O=C1O[C@H](CO)[C@@H](O)[C@H](O)[C@H]1O | inactive |
| C[C@@H]1O[C@@H](OC[C@H]2O[C@@H](Oc3c(-c4ccc(O)c(O)c4)oc4cc(O)cc(O)c4c3=O)[C@H](O)[C@@H](O)[C@@H]2O)[C@H](O)[C@H](O)[C@H]1O | inactive |
| O=S(=O)(O)CCS | inactive |
| O=C(Oc1ccccc1)c1ccc(O)cc1 | inactive |
| CC1=CC[C@H]2C[C@@H]1C2(C)C | inactive |
| O=[N+]([O-])c1cccc(Cl)c1 | inactive |
| O=C(O)c1cc(-c2ccccc2)nc2ccccc12 | inactive |
| C=C(C)C(=O)OCCCCCCCCCCCC | inactive |
| CNC[C@H](O)[C@@H](O)[C@H](O)[C@H](O)CO | inactive |
| CCCCCCCCCC(=O)O | inactive |
| CCCCC(CC)COC(C)=O (stereo not drawn) | inactive |
| O=[N+]([O-])C(CO)(CO)CO | inactive |
| CC1=C(/C=C/C(C)=C/C=C/C(C)=C/CO)C(C)(C)CCC1 | inactive |
| C=C(C#N)C(=O)OCC | inactive |
| CC(C)(CO)COC(=O)C(C)(C)CO | inactive |
